Compound activity: PubChem BioAssay, NMMLSC
MEKK3 PB1 HTS = modulators (inhibitors or enhancers) of MEK5 binding to human MEKK3 PB1 domain. Q99759. bead-based flow cytometry, Alexa488-MEK5 binding to MEKK3; actives lie on both sides; 0 = blocked by unlabeled MEK5, 100 = vehicle. binding response (% of control), % at 10 µM. hit rate 1.4% among 290,000. AID 1529;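 active means binding response more than 3 SD above or below the average of its plate-row segment, actives on both sides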;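 further: Alexa488 bead fluorescence after subtracting the streptavidin-only scavenger bead signal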
MEKK2 WT-MEK5 = raises or lowers MEK5 binding to wildtype human MEKK2 PB1 domain; Q9Y2U5; bead flow cytometry, Alexa488-MEK5 binding to MEKK2 WT; actives lie on both sides; binding response (% of control), % at 10 µM; hit rate 1.1% among 290,000; in the data active means binding response below about 67% or above about 130%
MEKK2 mut-MEK5 = signal of MEK5 binding to mutant human MEKK2 PB1 domain; bead flow cytometry, Alexa488-MEK5 binding to MEKK2 mutant; percent response, % at 10 µM; hit rate 0.35% among 290,000; AID 1530; in the data active means percent response above about 24%, passing the limit was not always enough
GRK2 inh = human GRK2 inhibition via aptamer displacement | P25098 | bead flow cytometry, FAM-aptamer displacement from GRK2 | inhibition of aptamer binding, % at 10 µM | hit rate 0.59% among 330,000;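 active means inhibition of aptamer binding above 40%, roughly 3 SD of noise, on plates passing a quality check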;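 further: median bead fluorescence of bound FAM aptamer so fluorescent compounds give negative values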
Target sequence (P25098 whole entry, looked up): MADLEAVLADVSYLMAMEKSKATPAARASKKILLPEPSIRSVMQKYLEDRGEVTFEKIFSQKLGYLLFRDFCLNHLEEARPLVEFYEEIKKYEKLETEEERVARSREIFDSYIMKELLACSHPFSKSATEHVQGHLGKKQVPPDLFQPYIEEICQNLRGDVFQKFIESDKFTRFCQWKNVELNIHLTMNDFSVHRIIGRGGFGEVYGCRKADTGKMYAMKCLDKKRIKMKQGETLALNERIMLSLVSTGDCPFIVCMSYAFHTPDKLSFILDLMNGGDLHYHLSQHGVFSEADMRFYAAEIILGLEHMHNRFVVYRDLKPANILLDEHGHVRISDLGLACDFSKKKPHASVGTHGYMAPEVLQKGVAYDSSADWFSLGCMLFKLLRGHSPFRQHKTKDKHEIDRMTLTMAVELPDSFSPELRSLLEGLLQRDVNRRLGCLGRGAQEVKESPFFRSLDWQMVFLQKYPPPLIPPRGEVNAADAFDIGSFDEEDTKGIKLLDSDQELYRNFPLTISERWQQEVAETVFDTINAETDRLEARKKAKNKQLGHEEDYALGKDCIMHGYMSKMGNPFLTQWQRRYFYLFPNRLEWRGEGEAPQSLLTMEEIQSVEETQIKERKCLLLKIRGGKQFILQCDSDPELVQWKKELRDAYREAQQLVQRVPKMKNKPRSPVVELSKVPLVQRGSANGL
MEKK2wt confirm = raises or lowers MEK5 binding to wildtype human MEKK2, retest; binding response (% of control), % at 10 µM; bead flow cytometry, Alexa488-MEK5 binding to MEKK2 WT; actives lie on both sides; shares compounds with MEKK3 PB1 HTS; hit rate 2.4% among 5,900; AID 1892; in the data active means binding response below about 16% or above about 210%; inactive means in between
MEKK2mut-MEK5 = signal of MEK5 binding to mutant human MEKK2, retest | shares compounds with MEKK3 PB1 HTS | bead flow cytometry, Alexa488-MEK5 binding to MEKK2 mutant | percent response, % at 10 µM | hit rate 2% among 5,900 | AID 1893; in the data active means percent response mostly above about 71%, no sharp cut-off; inactive means mostly below about 38%;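 further: higher means compound restores mutant binding toward wildtype level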
MEKK3-MEK5 inh = confirmation of inhibitors of MEK5 binding to human MEKK3; binding response (% of control), % at 10 µM; shares compounds with MEKK3 PB1 HTS; hit rate 1.8% among 5,900; bead flow cytometry, Alexa488-MEK5 binding to MEKK3; stronger effect = lower value; AID 1894;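 active means binding response below 72% of control, or above a set upper limit, though filed actives all read lower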;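 further: 100% = DMSO only wells and 0% = binding blocked by excess unlabeled MEK5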
Numbers without * were called inactive; · = no result given; [ ] = another dose, or the depositor's remark. The list is not random: actives were taken first. Their share in the collection is about 2.5%.

SMILES	MEKK3 PB1 HTS	MEKK2 WT-MEK5	MEKK2 mut-MEK5	GRK2 inh	MEKK2wt confirm	MEKK2mut-MEK5	MEKK3-MEK5 inh
CN(C)CCCN(Cc1ccccc1)C(=S)Nc1cccc(C(F)(F)F)c1	95.0	113.0	10.0	0.0	·	·	·
COc1ccc(C(CNC(=O)Cc2ccccc2Cl)N2CCCCC2)cc1 (stereo not drawn)	100.0	99.0	-4.0	3.0	·	·	·
O=C(O)CCCC(=O)N1CCN(c2nc(-c3ccccc3Cl)c3cc(Br)ccc3n2)CC1	119.0	119.0	26.0*	1.0	97.0	-7.0	98.0
Cc1c(NC(=O)c2ccccc2F)c(=O)n(-c2ccccc2)n1C	23.0*[inhibitor]	41.0*[inhibitor]	-32.0	4.0	101.0	2.0	106.0
O=C(CCN1C(=O)c2ccc([N+](=O)[O-])cc2C1=O)Nc1nccs1	106.0	98.0	0.0	2.0	·	·	·
COC(=O)CCC(=O)OC1(C)C(=O)C2=CN(CCc3c[nH]c4ccccc34)C(c3ccc(OC)cc3)=CC2=C(Br)C1=O (stereo not drawn)	84.0	88.0	-3.0	6.0	·	·	·
OC(c1ccccc1)(c1ccccc1)c1ncc[nH]1	·	·	·	0.0	·	·	·
CSc1cccc(CN2CCC(CO)(Cc3cccc(C(F)(F)F)c3)CC2)c1	105.0	138.0*	17.0	0.0	126.0	17.0	108.0
CS(=O)(=O)N1N=C(c2ccc(Br)cc2)CC1c1ccc2c(c1)OCO2 (stereo not drawn)	94.0	14.0*	83.0*	0.0	103.0	-2.0	96.0
CC(C)C[C@@H](CO)N(Cc1ccccc1)S(=O)(=O)N(Cc1ccccc1)[C@@H](CO)CC(C)C	·	·	·	0.0	·	·	·
CCC(C)(C)NC(=O)c1cc([N+](=O)[O-])ccc1N1CCOCC1	157.0*	113.0	1.0	0.0	100.0	-7.0	100.0
O=C(N/N=C/C1CC=CCC1)c1ccccc1O (stereo not drawn)	106.0	99.0	10.0	1.0	·	·	·
O=C(CSc1ccc2nnc(-c3ccc(F)cc3)n2n1)N1CCCc2ccccc21	134.0*	102.0	0.0	4.0	101.0	5.0	104.0
COc1ccccc1OCCNc1cc(N2CCCCC2)ccc1[N+](=O)[O-]	106.0	104.0	-2.0	0.0	·	·	·
C=CCn1c(-c2cc(-c3ccccc3)sc2N)n[nH]c1=S	93.0	94.0	-5.0	5.0	·	·	·
COc1ccc(/C=C/C(=O)NCC(=O)N/N=C/c2cc(Br)ccc2OC)cc1	101.0	105.0	91.0*	2.0	94.0	-3.0	96.0
COc1ccc(C)cc1Nc1n[n+](-c2ccccc2)c(-c2cc(OC)c(OC)cc2Br)s1	103.0	134.0*	26.0*	4.0	154.0	40.0	109.0
CCOC(=O)C1CCN(C(=O)CCc2ccc(S(=O)(=O)NCC(C)C)cc2)CC1	114.0	113.0	26.0*	0.0	117.0	4.0	102.0
CCc1nc2nc(C)cc(Nc3cccc(C(F)(F)F)c3)n2n1	98.0	99.0	-5.0	0.0	·	·	·
COc1ccc(/C=N/NC(=O)CCn2cnc(-c3ccccc3)c2-c2ccccc2)cc1OC	64.0*[inhibitor]	98.0	0.0	2.0	75.0	-15.0	72.0
Cc1ccc(-c2c(C(=O)O)c(C(=O)O)c3n2CSC3)cc1	102.0	105.0	5.0	1.0	·	·	·
O=C(Nc1ccc(CN2CCCCC2)cc1)c1cccc(Br)c1	92.0	110.0	10.0	0.0	·	·	·
Cc1ccc(CCN2C(=O)CCC2(C)C(=O)NC2CCCC2)cc1 (stereo not drawn)	102.0	92.0	-5.0	0.0	·	·	·
COc1ccc(N2CCC(CNC(=O)Nc3ccc(Cl)cc3)C2)cc1 (stereo not drawn)	141.0*	142.0	7.0	0.0	106.0	2.0	100.0
COc1ccc(-c2sc(Nc3ccccc3)n[n+]2-c2ccc(F)cc2)c(C)c1C	110.0	141.0*	37.0*	0.0	120.0	10.0	99.0
SMILES	MEKK3 PB1 HTS	MEKK2 WT-MEK5	MEKK2 mut-MEK5	GRK2 inh	MEKK2wt confirm	MEKK2mut-MEK5	MEKK3-MEK5 inh
Cc1ccccc1-c1nn(-c2ccc(F)cc2F)cc1CNCCCN(C)C	105.0	140.0*	23.0	0.0	146.0	29.0	109.0
Oc1ccc2ccc3[nH]cnc3c2c1	39.0*[inhibitor]	45.0*[inhibitor]	5.0	5.0	95.0	-3.0	99.0
O=C(c1ccco1)N1CCN(CC(O)Cn2c3ccccc3c3ccccc32)CC1 (stereo not drawn)	129.0*	115.0	8.0	1.0	106.0	4.0	96.0
CCN(C(=O)c1cn(C)c(=O)c2cc(OC)c(OC)cc12)c1ccccc1C	100.0	101.0	2.0	0.0	·	·	·
CCOc1ccc2[nH]c3c(N4CCc5ccccc5C4)ncnc3c2c1	115.0	187.0*	42.0	1.0	199.0	46.0	110.0
Nc1c(N(CCO)C(=O)/C=C/c2ccco2)c(=O)[nH]c(=O)n1Cc1ccccc1	50.0*[inhibitor]	61.0	-4.0	0.0	99.0	-8.0	102.0
O=C(Nc1cccc2ncccc12)c1cccc(F)c1	108.0	109.0	9.0	3.0	·	·	·
Cc1cccc(NS(=O)(=O)c2ccc(C(=O)NCC3(N4CCCCC4)CCCCC3)cc2)c1C	·	·	·	0.0	·	·	·
O=C(Cn1cnc2ccccc21)N/N=C/c1ccccc1[N+](=O)[O-]	138.0*	105.0	0.0	0.0	99.0	0.0	97.0
Cn1cnnc1SC(C(=O)c1ccccc1)c1ccccc1 (stereo not drawn)	107.0	111.0	4.0	0.0	·	·	·
CCC(C)NC(=O)c1ccc(C)c(NC(=O)C2=C(C)OCCS2)c1 (stereo not drawn)	101.0	101.0	-1.0	0.0	·	·	·
Cc1ccc(F)cc1NC(=O)c1ccc(NS(=O)(=O)c2ccc(Br)s2)cc1	105.0	100.0	-1.0	0.0	·	·	·
CCOC(=O)C1=C(N)Oc2c(oc(CO)cc2=O)C1c1ccc(F)c(F)c1 (stereo not drawn)	89.0	90.0	-8.0	1.0	·	·	·
Cc1c(C)n(CCN(C)C)c2ccc(C(=O)OCCN(C)C)cc12	103.0	110.0	8.0	0.0	·	·	·
COc1ccc(/C=N/Nc2cc(C)nc3ccccc23)cc1	112.0	228.0*	43.0*	0.0	177.0	48.0	111.0
COc1ccc(COc2cc(-c3cccc(OC)c3)nc3ccc(NC(=O)c4ccc(C)cc4)cc23)cc1	1.0*[inhibitor]	1.0*[inhibitor]	-1.0	0.0	96.0	-2.0	105.0
N#Cc1ccccc1NC(=O)c1ccccc1OCC(=O)Nc1ccc2c(c1)oc1ccccc12	78.0*[inhibitor]	88.0	-11.0	1.0	91.0	-33.0	96.0
Cc1ccccc1N=C1Nc2ccccc2CS1	104.0	102.0	2.0	1.0	·	·	·
CC(C)C(NC(=O)CNC(=O)OC(C)(C)C)C(=O)NCc1ccc(Cl)cc1 (stereo not drawn)	88.0	48.0*[inhibitor]	-18.0	1.0	104.0	-3.0	98.0
O=C(O)/C=C/C(=O)N1CCN(c2cccc(Cl)c2)CC1	129.0*	116.0	1.0	0.0	111.0	6.0	104.0
